Shown are actives, neighbours in structure and some others; about 10% of the full set was active somewhere.
JMJD2A Tudor – inhibitors of human JMJD2A Tudor domain; AID 504339; O75164; Potency, µM (titrated, usually from 114 µM), most hits filed as inhibitors; AlphaScreen JMJD2A-Tudor / H3K4me3 peptide binding; 4.4% of 390,000 active; note: nearly all actives have a fitted effect of over 50% in size
Six1-Eya2 blk – Six1/Eya2 interaction inhibition; activity change, % (no concentration beside the values); AID 651725; AlphaScreen GST-Six1/His-Eya2 binding, biochemical; stronger effect = lower value; 0.56% of 360,000 active; in the data active = activity change below about -65%; inconclusive = mostly about -30% to -63%
Target sequence (O00167 whole entry, looked up): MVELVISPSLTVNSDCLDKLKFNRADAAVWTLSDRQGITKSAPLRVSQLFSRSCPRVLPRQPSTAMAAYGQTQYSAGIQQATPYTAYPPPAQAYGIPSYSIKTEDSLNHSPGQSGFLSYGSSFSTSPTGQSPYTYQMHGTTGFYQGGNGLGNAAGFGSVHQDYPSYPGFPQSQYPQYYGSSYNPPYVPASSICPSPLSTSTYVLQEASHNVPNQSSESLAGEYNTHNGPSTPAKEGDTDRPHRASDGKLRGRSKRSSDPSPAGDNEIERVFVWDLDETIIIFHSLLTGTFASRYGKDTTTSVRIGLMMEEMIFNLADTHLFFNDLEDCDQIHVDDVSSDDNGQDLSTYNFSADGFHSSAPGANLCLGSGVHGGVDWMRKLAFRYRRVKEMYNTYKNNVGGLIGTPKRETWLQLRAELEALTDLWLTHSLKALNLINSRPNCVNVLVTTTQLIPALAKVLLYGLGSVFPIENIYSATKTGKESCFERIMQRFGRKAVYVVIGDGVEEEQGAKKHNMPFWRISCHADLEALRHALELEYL
Target sequence (Q15475 whole entry, looked up): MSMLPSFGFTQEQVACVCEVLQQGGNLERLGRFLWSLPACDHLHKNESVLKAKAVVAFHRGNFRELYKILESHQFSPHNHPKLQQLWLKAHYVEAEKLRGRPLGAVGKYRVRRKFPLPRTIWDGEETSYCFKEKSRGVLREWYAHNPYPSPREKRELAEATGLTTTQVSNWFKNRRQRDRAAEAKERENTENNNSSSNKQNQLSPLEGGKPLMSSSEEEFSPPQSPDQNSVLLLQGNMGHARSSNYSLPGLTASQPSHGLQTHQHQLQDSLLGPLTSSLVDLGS
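Homogeneous AlphaScreen proximity assay pairing GST-Six1 with His-tagged Eya2 (added as 5X mix: 250 nM and 500 nM) in 50 mM Tris pH 8.0, 300 mM NaCl, 1 mM TCEP. Glutathione donor and nickel acceptor beads; 1 h, 37 °C, dark.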
G9a block – G9a (human) methyltransferase inhibition. Potency, µM (series often up to 102 µM), most hits filed as inhibitors. Q96KQ7. G9a H3K9 monomethylation, AlphaScreen, 2 h. AID 504332. 8.8% of 350,000 active; note: nearly all actives have a fitted effect of over 75% in size
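Compounds were preincubated with 20 nM G9a for 15 min, after which biotinylated H3K9 peptide (500 nM) and SAM (20 uM) started a 2 h room-temperature reaction. Monomethylated product was quantified by antibody-based AlphaScreen chemiluminescence.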
HP1b chromo inh – inhibitors of HP1-beta chromodomain binding to methylated histone tails; Potency, µM (series often up to 114 µM), most hits filed as inhibitors; AlphaScreen HP1-beta / biotin-H3K9me3 peptide binding; AID 540317; 0.56% of 390,000 active; P83916; note: nearly all actives have a fitted effect of over 70% in size
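HP1-beta protein (50 nM final) preincubated 30 min at room temperature with biotinylated H3(1-18)K9me3 peptide (50 nM) in PBS pH 7.4, 0.01% Tween-20, then compound added for 30 min. AlphaScreen streptavidin donor/nickel chelate acceptor beads (10 ug/mL final), 30 min dark, luminescence read.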
BAZ2B inh – inhibitors of human BAZ2B bromodomain; Q9UIF8; AlphaScreen BAZ2B-H3K14Ac peptide displacement; Potency, µM (series often up to 114 µM), most hits filed as inhibitors; 4.4% of 360,000 active; AID 504333; note: nearly all actives have a fitted effect of over 60% in size
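AlphaScreen displacement: compounds (up to 110uM) incubated 30 min at room temperature with a preformed 50 nM BAZ2B/50 nM biotinylated H3K14Ac peptide complex in PBS pH 7.4 with Tween-20. Donor and acceptor beads at 10 ug/mL final added, 20 min light-protected before reading.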
CtBP-E1A blk – CtBP/E1A binding inhibition; 0.49% of 340,000 active; activity change, % (test concentration not listed); AlphaScreen GST-E1A/His-CtBP binding, 1536-well; stronger effect = lower value; in the data active = activity change below about -65%; inconclusive = mostly about -30% to -63%
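Steps: dispense buffer (Tris pH 8.0, NaCl 300 mM, TCEP 1 mM, BSA, Tween 20); add 5X protein mix (GST-E1A, His-CtBP, 125 nM each); pin 23 nL compound; 2 h at 37 °C, dark; add 5X beads (50 ug/mL); 1 h; read.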
Each line names hits and unclear results; the compound was inactive in the other large screens. Unless noted, calls come from the whole dose curve; as a rule, active = well fitted inhibition curve with a large enough effect; inconclusive = small, poorly fitted or top-dose-only effect; inactive = no such curve, though single readings can be large or run the other way.

COc1ccc(-c2ccc(CCC(=O)O)n2-c2cc(OC)ccc2OC)cc1	none (no result: JMJD2A Tudor, G9a block, HP1b chromo inh, BAZ2B inh)
COc1ccc(NS(=O)(=O)c2cccc(C(=O)N3CCN(Cc4ccc5c(c4)OCO5)CC3)c2)cc1	G9a block inconclusive
Brc1cccc(C2Nc3cccc4cccc(c34)N2)c1	G9a block 35.5µM, BAZ2B inh inconclusive
COc1ccccc1OCC(=O)Nc1ccc2c(c1)n(C)c(=O)n2C	G9a block inconclusive, BAZ2B inh 56µM
Cc1c(C(=O)NCCc2ccc(S(N)(=O)=O)cc2)sc2nc3n(c(=O)c12)CCCC3	none (no result: Six1-Eya2 blk, CtBP-E1A blk)
CN1/C(=C/C2CC(=O)N(c3cccc4ccccc34)C2=O)C(C)(C)c2ccccc21 (stereo not given)	G9a block inconclusive, BAZ2B inh inconclusive
CC(C)(C)c1ccc(C(=O)N(Cc2ccc(F)cc2)Cc2ccco2)cc1	G9a block inconclusive (no result: Six1-Eya2 blk, CtBP-E1A blk)
CC(C)(C)C(=O)CSc1nc2ncc(Br)cc2[nH]1	JMJD2A Tudor inconclusive, G9a block 50.1µM
O=C(O)CN1C(=O)S/C(=C\c2cccnc2)C1=O	BAZ2B inh 50µM (no result: G9a block, CtBP-E1A blk)
O=C(O)C12CC3CC(C1)CC(n1ncc(NCc4ccco4)c(Cl)c1=O)(C3)C2	G9a block 79.4µM
Cc1cccc(C(=O)NCC(=O)OCc2cc(=O)n3nc(CC(C)C)sc3n2)c1	none (no result: Six1-Eya2 blk, CtBP-E1A blk)
Cc1ccc(C)c(NC(=O)CN(Cc2ccccc2)S(=O)(=O)c2ccc3nc(C)sc3c2)c1	none (no result: Six1-Eya2 blk, CtBP-E1A blk)
COc1ccc(C2Nc3cccc4cccc(c34)N2)cc1	JMJD2A Tudor inconclusive, G9a block 35.5µM, HP1b chromo inh inconclusive, BAZ2B inh 39.8µM
CCOc1ccc(N2C(=O)CC(/C=C3/N(C)c4ccccc4C3(C)C)C2=O)cc1 (stereo not given)	JMJD2A Tudor inconclusive, G9a block 14µM, BAZ2B inh inconclusive
CC(=O)N1CCN(c2ccc(NC(=O)c3ccc(C(C)(C)C)cc3)cc2)CC1	G9a block 11µM
O=C1c2cccnc2C(=O)N1c1cccc([N+](=O)[O-])c1	JMJD2A Tudor inconclusive, BAZ2B inh 56.2µM
CCN(CC)S(=O)(=O)c1cccc(-c2nnc(SCc3nnc(-c4cccs4)o3)n2N)c1	G9a block 50µM
O=C(O)C1Cc2ccccc2CN1S(=O)(=O)c1ccc(Cl)cc1 (stereo not given)	G9a block inconclusive, BAZ2B inh inconclusive
Cc1ccc(OCc2n[nH]c(=S)n2C2CCCCC2)cc1	JMJD2A Tudor 56.2µM, G9a block 1.12µM
CC(C)Cn1c(-c2csc3ccccc23)n[nH]c1=S	JMJD2A Tudor 79µM, G9a block inconclusive
CN(C)C(=O)c1cnc(Sc2ncc(C(F)(F)F)cc2Cl)n1C	G9a block 56µM
CC(=C/c1ccccc1)/C=N/NC(=O)c1cccs1	none
COc1ccc(C(c2nnnn2Cc2ccccc2)N2CCN(c3ccccc3)CC2)cc1 (stereo not given)	BAZ2B inh 79µM
Clc1cccc(C2Nc3cccc4cccc(c34)N2)c1	JMJD2A Tudor inconclusive, HP1b chromo inh inconclusive, BAZ2B inh inconclusive (no result: G9a block)
O=C(O)C1=C[C@@H](c2ccc(F)cc2)C[C@@H](OCCCCO)O1	JMJD2A Tudor inconclusive, G9a block inconclusive, BAZ2B inh 79µM
O=C(CSc1ccc(-c2ccco2)nn1)c1ccc(F)cc1	JMJD2A Tudor 45µM, Six1-Eya2 blk inconclusive, G9a block 40µM, HP1b chromo inh inconclusive
COc1ccccc1CNC(=O)COc1ccccc1OC	none
COC(=O)c1ccc(NC(=O)c2cc3sccc3n2C)cc1	G9a block 71µM, BAZ2B inh inconclusive
CC(C)c1ccc(NC2CCCN(C(=O)c3cccc4nccnc34)C2)cc1 (stereo not given)	none
COc1cccc(/C=N/Nc2ncnc3scc(-c4ccccc4)c23)c1OC	JMJD2A Tudor inconclusive, G9a block 50.1µM
COc1ccc(C(C(=O)NC2CCCCC2)N(Cc2ccco2)C(=O)c2ccccn2)c(OC)c1 (stereo not given)	G9a block 10µM
CCn1cc(C(=O)OCC(=O)Nc2cccc(Cl)c2C)c(=O)c2ccc(C)nc21	none (no result: Six1-Eya2 blk, CtBP-E1A blk)
Cn1nnnc1NCc1ccc(Cl)cc1	none
COc1ccccc1N1CCN(C(c2ccc(N(C)C)cc2)c2nnnn2CCc2ccccc2)CC1 (stereo not given)	JMJD2A Tudor inconclusive, G9a block 2µM, BAZ2B inh 25µM
O=C(CCc1ccc(S(=O)(=O)N2CCOCC2)cc1)N/N=C/c1ccc(F)cc1F	none
Cc1ccc(-c2nc3c(C)cccn3c2Nc2ccccc2C)s1	JMJD2A Tudor 45µM, G9a block 14µM, HP1b chromo inh inconclusive, BAZ2B inh 16µM (no result: Six1-Eya2 blk, CtBP-E1A blk)
COCCCn1c(=S)[nH]c(C)c(C)c1=O	JMJD2A Tudor 22µM (no result: G9a block)
COc1ccc(NS(=O)(=O)c2cccs2)cn1	none
COc1ccc(NC(=O)c2oc3c(c2C)-c2nn(Cc4c(F)cccc4Cl)cc2CC3)c(OC)c1	none (no result: Six1-Eya2 blk, CtBP-E1A blk)
Cc1ccc(C)c(N2CCN(S(=O)(=O)c3c(C(=O)N4CCC(C)CC4)c(C)n(C)c3C)CC2)c1	JMJD2A Tudor inconclusive, BAZ2B inh 50µM (no result: Six1-Eya2 blk, CtBP-E1A blk)
N#CC1=C(N)Oc2n[nH]c(-c3ccccc3)c2C12C(=O)Nc1ccccc12 (stereo not given)	none
O=C(NC1CCCCCC1)C(=S)NC1CCCCC1	G9a block 35.5µM
CCOC(=O)/C=C/C(=O)Nc1cc(S(=O)(=O)Nc2ccc(OC)cc2)ccc1N1CCOCC1	G9a block 45µM
O=C(Cn1c(-c2cscn2)nc2ccccc21)Nc1ccc2ccccc2c1	JMJD2A Tudor inconclusive
S=c1[nH]nc(-c2ccccc2Br)n1Cc1ccccc1	none (no result: G9a block, CtBP-E1A blk)
COc1ccc2c(c1)Cc1sc(NC(=O)c3ccccc3C)nc1-2	JMJD2A Tudor inconclusive, G9a block inconclusive (no result: Six1-Eya2 blk, CtBP-E1A blk)
CS(=O)(=O)c1ccc(-c2cccc(NC(=O)c3ccco3)c2)nn1	none
Cc1ccccc1C(=O)Nc1nnc2n1CCS2	JMJD2A Tudor inconclusive, G9a block 8.9µM, BAZ2B inh inconclusive (no result: Six1-Eya2 blk, CtBP-E1A blk)
Cc1ccc(CNC(=O)CCc2c(C)nc3c(-c4ccc(F)cc4)c(C)nn3c2C)cc1	none (no result: Six1-Eya2 blk, CtBP-E1A blk)

Source: PubChem
